Beta cell apopt: inhibitors of cytokine-induced beta cell apoptosis, primary screen, luminescence; protection from apoptosis, % (test concentration not listed); 300,000 compounds, 0.8% hits; AID 435005, 2010; INS-1E cytokine-induced death, ATP luminescence, 48 h; percent of positive-control rescue, neutral wells zero;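 active = Every replicate reaches about 75%, or at least half do and their mean reaches it too, limit read from the data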;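 note: 0% = cytokine-treated negative control wells and 100% = positive control rescue; higher means more ATP so stronger rescue from cytokine killing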
aSyn 5UTR inh: MLPCN primary screen, SNCA 5' untranslated region | alpha-synuclein 5'UTR reporter, inhibitor activity | inhibition, % (tested at 7.5 µM) | 300,000 compounds, 0.82% hits | AID 1813, 2009; in the data active = inhibition above about 60%;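 note: H4 neuroglioblastoma cells stably carrying SNCA 5'UTR luciferase fusion; 0% = DMSO wells and 100% = positive control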
Mdm2 MdmX PPI: inhibitors of human Mdm2-MdmX association, primary screen, cell-based, luminescence, split luciferase, SaOS-2, uHTS; SaOS-2 split-luciferase Mdm2/MdmX complementation; inhibition, % at 8 µM; 330,000 compounds, 3% hits;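 active = inhibition of at least 50% at 8 µM in the primary screen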
Target sequence (O15151 whole entry, looked up): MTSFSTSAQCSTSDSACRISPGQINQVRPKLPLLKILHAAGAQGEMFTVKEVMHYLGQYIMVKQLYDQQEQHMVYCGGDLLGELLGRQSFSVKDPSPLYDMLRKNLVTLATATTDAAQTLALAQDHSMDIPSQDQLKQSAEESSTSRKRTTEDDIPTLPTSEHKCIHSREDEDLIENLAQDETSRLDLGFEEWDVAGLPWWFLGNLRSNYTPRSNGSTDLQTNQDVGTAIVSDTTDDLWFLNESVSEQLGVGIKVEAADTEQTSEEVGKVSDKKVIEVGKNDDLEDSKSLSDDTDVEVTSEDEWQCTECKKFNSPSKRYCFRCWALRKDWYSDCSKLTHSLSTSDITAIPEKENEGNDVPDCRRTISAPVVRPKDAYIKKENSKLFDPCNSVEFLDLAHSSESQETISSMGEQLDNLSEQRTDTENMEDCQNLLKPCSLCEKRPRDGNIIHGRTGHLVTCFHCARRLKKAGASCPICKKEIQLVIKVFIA
Target sequence (Q00987 whole entry, looked up): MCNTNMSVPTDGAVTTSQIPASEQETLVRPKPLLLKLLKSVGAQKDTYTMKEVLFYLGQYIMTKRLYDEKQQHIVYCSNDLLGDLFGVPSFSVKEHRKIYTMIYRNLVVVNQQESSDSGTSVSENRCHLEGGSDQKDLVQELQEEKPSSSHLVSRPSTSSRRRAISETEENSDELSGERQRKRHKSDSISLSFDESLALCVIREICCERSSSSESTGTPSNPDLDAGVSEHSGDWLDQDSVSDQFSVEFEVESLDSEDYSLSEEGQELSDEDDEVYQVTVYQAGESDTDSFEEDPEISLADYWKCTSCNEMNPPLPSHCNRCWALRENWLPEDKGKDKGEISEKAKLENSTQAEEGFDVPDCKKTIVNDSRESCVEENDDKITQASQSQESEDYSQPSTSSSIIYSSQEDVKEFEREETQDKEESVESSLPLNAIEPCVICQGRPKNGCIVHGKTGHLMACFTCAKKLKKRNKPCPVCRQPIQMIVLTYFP
CSC inhib: cancer stem cell viability inhibitors, primary screen, luminescence; cancer stem cell-like cells viability; inhibition, % at 7.5 µM; 300,000 compounds, 1.1% hits; AID 2717, 2010; in the data active = inhibition above about 75%; tested in HMLE shEcad cells
Bfl-1 A1 inh: caspase 3/7 activation in MEF A1-2A-BIM cells, primary screen, A1 inhibitor project, cell-based, luminescence, HTS | caspase activation, % (concentration not given with the values) | Caspase-Glo 3/7 luminescence, 3 h; percent of clofoctol response, vehicle zero | 330,000 compounds, 0.066% hits;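 active = over half of replicate activation scores above 10%, or exactly half above 10 with the replicate mean above 10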
The depositor's hits bear a star; ? = inconclusive; nt = not tested or not shown; ! = a repeat was not active. In the library only some 4.1% were active in any assay of this set; here they are far more common.

SMILES | Beta cell apopt | aSyn 5UTR inh | Mdm2 MdmX PPI | CSC inhib | Bfl-1 A1 inh
O=C(N[C@H](CO)Cc1ccccc1)c1ccco1 | nt | -17 | 10 | -22 | 0
COc1ccccc1N(C)S(=O)(=O)c1ccc(C)c(C(=O)Nc2nccs2)c1 | -3 | -4 | -5 | -8 | 1
COc1cccc(-c2sc3ccc(OC)cc3c2C#CCCO)c1 | -6 | nt | 26 | 116* | -2
O=S(=O)(Nc1cc2nc3ccccc3nc2n1Cc1ccccc1)c1ccc(Cl)cc1 | 3 | 8 | nt | 112* | 0
O=C1C(NS(=O)(=O)c2ccc(Br)cc2)=C(N2CCCCC2)C(=O)c2ccccc21 | 20 | 26 | 22 | 8 | 0
Oc1ccc(/C=N/Nc2ncc(Br)cn2)c(O)c1 | 87* | 0 | -7 | 91* | -9
CCC(=NCc1ccc(Cl)c(Cl)c1)c1nc(-c2ccco2)oc1O | 5 | 28 | 15 | 102* | 0
COc1ccccc1NC(=O)c1cc2cc(Br)ccc2cc1O | ? | -3 | nt | 106* | -1
O=C(/C=C/c1ccco1)Nc1ccc(-c2nc3ccccc3[nH]2)cc1 | -2 | 89* | nt | 66 | 0
NS(=O)(=O)c1ccc(N/N=C/c2cn(-c3ccccc3)nc2-c2cccs2)cc1 | 2 | -92 | 7 | 81* | 0
Cc1nn(-c2ccccc2)c(C)c1/C=N/n1c(-c2ccc(C(C)(C)C)cc2)n[nH]c1=S | 2 | 5 | 31 | 80* | -2
C/C(=N\NC(=O)C(C)n1nc(C)c([N+](=O)[O-])c1C)c1ccccc1O (stereo not drawn) | 92* | 78* | 40 | 15 | 2
CC(C)C[C@H](NC(=O)OC(C)(C)C)C(=O)N[C@@H](CO)[C@H](O)[C@@H]1C[C@@H]1C(=O)NC1CC1 | 4 | -21 | -20 | -8 | 0
Cc1ccc(-c2nc(Nc3cccc(O)c3)c3ccccc3n2)cc1 | 0 | 13 | 21 | 112* | 1
CCOc1ccccc1-n1c(SC(C)C(=O)NCC2CCCO2)nc2ccccc2c1=O (stereo not drawn) | -2 | nt | 7 | nt | 0
CC[C@H](C)C(=O)O[C@H]1CCC=C2C=C[C@H](C)[C@H](CC[C@@H]3C[C@@H](O)CC(=O)O3)[C@H]21 | 10 | 40 | 37 | 33 | 1
COc1ccc(C(=O)Nc2ccc(N3CCCC3)cc2)cc1OC | 13 | -166 | 3 | 26 | -13
CCN(CC)c1nc(C(F)(F)F)nc2c1nnn2Cc1ccccc1 | 7 | 32 | 14 | -4 | 0
Cc1cccc2c1-c1sc(C(=O)N3CCCCC3)cc1CO2 | 3 | -100 | -149 | nt | 0
Cc1ccc(/C=N/Nc2nncc(-c3ccccc3)n2)o1 | -2 | -99 | 9 | nt | -1
C=CCOc1ccc2nc(NC(=O)OC)[nH]c2c1 | nt | 66* | 26 | 51 | 0
O=C(NC(=O)c1ccccc1)Nc1ccccc1 | -2 | 72* | -73 | 0 | -9
O=[N+]([O-])c1cc2cccnc2c2ncccc12 | 2 | -11 | 22 | 37 | 0
NCCNc1ccc(C(=O)N2c3ccccc3Sc3ccccc32)cc1[N+](=O)[O-] | 24 | 1 | 38 | 92* | ?
O=C(N/N=C/c1ccc([N+](=O)[O-])o1)c1ccc2c(c1)OCO2 | -4 | 94* | 29 | -13 | 2
SMILES | Beta cell apopt | aSyn 5UTR inh | Mdm2 MdmX PPI | CSC inhib | Bfl-1 A1 inh
Cc1ccc(-c2csc(N3CCC(NS(=O)(=O)c4ccc5c(c4)OCCO5)CC3)n2)cc1 | 97* | -1 | 29 | -24 | -1
CC(C)c1ccc(NC(=O)c2snc3ccc(Cl)cc23)cc1 | -5 | -369 | -75 | 80* | -2
O=C1C(Cl)=C(Nc2ccccc2)C(=O)c2ccccc21 | 66 | -190 | nt | 112* | -1
Cn1c(=O)oc2cc(S(=O)(=O)N3CCCC(C(=O)Nc4ccccn4)C3)ccc21 (stereo not drawn) | 0 | 4 | 18 | -13 | 0
CC(=O)c1cn(CCOc2cc(C)ccc2C)c2ccccc12 | 89* | 15 | 19 | 3 | 0
COc1ccc(-c2sc3cc4c(cc3c2-c2ccc(OCCN3CCOCC3)cc2)OCO4)cc1 | 8 | nt | 17 | 125* | 0
Cc1nc(SCC(=O)NCc2ccccc2)c2c(=O)n(C)c(=O)n(C)c2n1 | -2 | 11 | 9 | -3 | 0
Cc1ccc(C(=O)c2c3ccc([N+](=O)[O-])cc3[n+]([O-])n2CCCN)cc1 | 26 | 63* | 33 | 13 | 0
COc1ccc(N=C2C(=Nc3ccc(OC)cc3)N(c3ccc(N(C)C)cc3)C(=S)N2c2ccc(OC)cc2)cc1 | -4 | 99* | 47 | 67 | 0
C#CCOCCOCCOCCNc1nc(N2CCN(C(=O)CCCCCCCCCCNC(=O)[C@H](CCCCN)n3cc(C[C@@H](C)CC)nn3)CC2)nc(N2CCN(C(=O)CCCCCCCCCCNC(=O)[C@H](CCCCN)n3cc(C[C@@H](C)CC)nn3)CC2)n1 | 114* | 107* | nt | 166* | 1
C/C=C(\C)C(=O)NCCN1C2=NC[C@H](Cc3ccccc3)N2C[C@@H]1Cc1ccc(OC)cc1 | nt | 23 | -18 | -9 | -2
COc1cccc(CN2C(=O)C3(C(C#N)=C(N)OC4=C3C(=O)CCC4)c3ccccc32)c1 (stereo not drawn) | nt | 63* | -11 | 18 | 1
Nc1c(C(=O)Nc2ccc3c(c2)OCCO3)nnn1Cc1cccc(Cl)c1 | 27 | -153 | -45 | 70 | -4
Oc1ccc(Nc2nc(-c3ccccc3F)nc3ccccc23)cc1 | -3 | 28 | 21 | 2 | -1
O=C1NC(=S)/C(=C\c2ccc(-c3ccccc3Cl)o2)S1 | -1 | -56 | nt | 118* | -2
Cn1c(/C=C/c2ccccc2)nc2ccccc2c1=O | 9 | -137 | -25 | 10 | -4
Cc1ccc(C)c(-c2nc3cc(N)ccc3o2)c1 | 3 | 63* | -35 | 22 | -13
CC[C@H](C)Cc1cn([C@@H](CCCCNC(=O)OC(C)(C)C)C(=O)NCCCCCCCCCCC(=O)N2CCN(C(=O)OC(C)(C)C)CC2)nn1 | 82* | nt | 10 | 15 | 0
Cc1sc2ncnc(NCC3CCCO3)c2c1C (stereo not drawn) | 5 | 12 | 4 | -3 | 1
Cc1cccc(NC(=O)CCS(=O)(=O)c2ccc3c(c2)NC(=O)CS3)n1 | -8 | 2 | 11 | -2 | 0
COc1ccc(OC)c(NC(=O)CSc2ccc3nnc(-c4ccccn4)n3n2)c1 | 0 | -6 | 38 | -7 | 1
CCC(O)C1CCN(C(=O)c2cc(COc3ccc4ncccc4c3)on2)CC1 (stereo not drawn) | 106* | 9 | 15 | 0 | 0
CCOC(=O)c1sc(Nc2ccccc2Cl)nc1C | -2 | -184 | -105 | 17 | -3
C=CCOc1ccc(/C=N/n2nnnc2N)cc1OC | 0 | 8 | -10 | -6 | 0
COC(=O)CSC1=C(C#N)C(c2ccc(F)cc2)CC(=O)N1 (stereo not drawn) | -5 | -1 | -3 | 2 | 0

Assay outcomes as filed in PubChem.
